This note sets out measurements from PubChem BioAssay (NCI).

“And” between values parts separate entries of the source, which are not always exact repeats. Identical values can stand only once. Compounds without any hit were thinned out: in the full panel of roughly 79,000, 15% have a hit. Values without a mark were called inactive. The source made the active and inactive calls. Rule as the data show it: active = growth inhibition above about 70%; inactive = the rest.

Assay [1] can be described thus: NCI Yeast Anticancer Drug Screen. Data for the rad50 strain (AID 155).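 Also: 0% = growth of vehicle-only cultures of the same strain.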 The following applies: S. cerevisiae rad50 strain growth inhibition, hits give high values. The essentials: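 Vehicle-treated cultures provide the reference for the growth inhibition reported for compound-exposed, repair-deficient yeast.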
The nature of assay [2]: NCI Yeast Anticancer Drug Screen. Data for the mec2-1 strain (AID 157). The following applies: S. cerevisiae mec2-1 strain, hits give high values. The essentials: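 Test agents were screened against the mec2-1 yeast strain, with defined DNA repair or cell cycle alteration. Growth was scored as inhibition against vehicle-only controls.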
The nature of assay [3]: NCI Yeast Anticancer Drug Screen. Data for the sgs1 mgt1 strain (AID 161).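 Also: 0% = growth of cultures given vehicle only.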 The following applies: S. cerevisiae sgs1 mgt1 strain, hits give high values. The essentials: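 Inhibition of yeast growth, normalised to vehicle-treated controls, is reported for a strain bearing genetic alterations in DNA damage repair.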
Assay [4] can be described thus: NCI Yeast Anticancer Drug Screen. Data for the cln2 rad14 strain (AID 165).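 Also: 0% = growth equal to vehicle treated cultures.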 Particulars: S. cerevisiae cln2 rad14 strain, hits give high values. The essentials: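 Growth of compound-exposed yeast (cln2 rad14 genotype) measured and expressed as inhibition relative to vehicle.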
Assay [5] can be described thus: NCI Yeast Anticancer Drug Screen. Data for the bub3 strain (AID 167). The following applies: S. cerevisiae bub3 mutant strain, hits give high values. The essentials: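 Mutant yeast screening strain plus compound; vehicle-treated cultures serve as the 0% inhibition reference.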
A short description of assay [6]: NCI Yeast Anticancer Drug Screen. Data for the mlh1 rad18 strain (AID 175). The following applies: S. cerevisiae mlh1 rad18 strain growth inhibition, hits give high values. In a few lines: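 In this whole-cell yeast screen, a strain with altered DNA damage repair is challenged with compound, and its growth is measured against matched vehicle-treated controls.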
[7] abbreviates: at 5.0 µM (retest, dose inferred, filed as 0.5).
[8] abbreviates: at 50.0 µM (retest, dose inferred, filed as 5.0).

Consider `N#CNC1=NCOCN1`, for which the growth inhibition in assay [1] (setting [7]) was -3%; in assay [1] (setting [8]), 6%; in assay [1] (at 50.0 µM), -1.6% and 21.8%; in assay [2] (setting [7]), 2%; in assay [2] (setting [8]) it was 10%; in assay [2] (at 50.0 µM), 22.4% and 1.35%. The growth inhibition is 2% in assay [3] (setting [7]); -9% in assay [3] (setting [8]); 13.8% and 8.55% in assay [3] (at 50.0 µM); 4% in assay [4] (setting [7]); 11% in assay [4] (setting [8]); 13.3% and 18.8% in assay [4] (at 50.0 µM). For the same compound, the growth inhibition in assay [5] (setting [7]) is -12%; in assay [5] (setting [8]) it was -3%; in assay [5] (at 50.0 µM) it was 10.1% and -8.85%; in assay [6] (setting [7]) it was 12%; in assay [6] (setting [8]), 9%; in assay [6] (at 50.0 µM), 64.4% and 18.4%.
As for `Cc1cccc(Cc2ccccc2Cl)c1O`, the growth inhibition in assay [1] (setting [7]) is 0%; in assay [1] (setting [8]), 93% (active); in assay [1] (at 50.0 µM), 83.2% (active); in assay [2] (setting [7]) it was -1%; in assay [2] (setting [8]) it was 93% (active); in assay [2] (at 50.0 µM) it was 38%. The growth inhibition in assay [3] (setting [7]) is 1%; in assay [3] (setting [8]) it was 80% (active); in assay [3] (at 50.0 µM), 89.2% (active); in assay [4] (setting [7]), -7%; in assay [4] (setting [8]) it was 84% (active); in assay [4] (at 50.0 µM), 98.6% (active). Besides, the growth inhibition was -1% in assay [5] (setting [7]); 82% (active) in assay [5] (setting [8]); 89.8% (active) in assay [5] (at 50.0 µM); -2% in assay [6] (setting [7]); 81% (active) in assay [6] (setting [8]); 46.2% in assay [6] (at 50.0 µM).
On to `Nc1nccnc1C(=O)O`, for which the growth inhibition in assay [1] (setting [7]) was -166%; in assay [1] (setting [8]), -152%; in assay [1] (at 50.0 µM) it was -12.1% and 7.75%; in assay [2] (setting [7]) it was -49%; in assay [2] (setting [8]), -52%; in assay [2] (at 50.0 µM), 20.9% and 0.9%. The growth inhibition is -63% in assay [3] (setting [7]); -61% in assay [3] (setting [8]); -2.45% and 6.3% in assay [3] (at 50.0 µM); -59% in assay [4] (setting [7]); -54% in assay [4] (setting [8]); 67.5% and 5.6% in assay [4] (at 50.0 µM). Also, the growth inhibition in assay [5] (setting [7]) is -74%; in assay [5] (setting [8]), -75%; in assay [5] (at 50.0 µM), 18.8% and -1.75%; in assay [6] (setting [7]) it was -145%; in assay [6] (setting [8]) it was -108%; in assay [6] (at 50.0 µM), 11.6% and 8.25%.
For the compound `CCOC(=O)C1=C(C(=O)c2ccc(C)cc2)C(c2cccc([N+](=O)[O-])c2)C(C(=O)c2ccc(C)cc2)=C(C(=O)OCC)N1`, the growth inhibition in assay [1] (setting [7]) is 4%; in assay [1] (setting [8]) it was 55%; in assay [1] (at 50.0 µM), 60.6%; in assay [2] (setting [7]) it was 3%; in assay [2] (setting [8]), 69%; in assay [2] (at 50.0 µM) it was 78% (active). The growth inhibition was 8% in assay [3] (setting [7]); 47% in assay [3] (setting [8]); 61.1% in assay [3] (at 50.0 µM); -3% in assay [4] (setting [7]); 2% in assay [4] (setting [8]); 19.3% in assay [4] (at 50.0 µM). The growth inhibition in assay [5] (setting [7]) is 2%; in assay [5] (setting [8]) it was 61%; in assay [5] (at 50.0 µM), 76.2% (active); in assay [6] (setting [7]), 0%; in assay [6] (setting [8]), -17%; in assay [6] (at 50.0 µM), 78.9% (active).
Take `CCC(=O)OCOc1ccc(/C=C2\CCC(CN(C)C)C2=O)cc1` (centres undefined): the growth inhibition in assay [1] (setting [7]) was 30%; in assay [1] (setting [8]) it was 53%; in assay [1] (at 50.0 µM), 93.3% (active); in assay [2] (setting [7]), 23%; in assay [2] (setting [8]) it was 66%; in assay [2] (at 50.0 µM), 92.6% (active). In addition, the growth inhibition in assay [3] (setting [7]) was 40%; in assay [3] (setting [8]), 88% (active); in assay [3] (at 50.0 µM), 92.5% (active); in assay [4] (setting [7]) it was 29%; in assay [4] (setting [8]) it was 34%; in assay [4] (at 50.0 µM), 90.9% (active). For the same compound, the growth inhibition in assay [5] (setting [7]) is 36%; in assay [5] (setting [8]) it was 98% (active); in assay [5] (at 50.0 µM), 84.5% (active); in assay [6] (setting [7]), 33%; in assay [6] (setting [8]) it was 66%; in assay [6] (at 50.0 µM) it was 90.8% (active).
Regarding `CCCCCC(C)c1ccc(O)c(C)c1` (centres undefined), the growth inhibition in assay [1] (setting [7]) is 49%; in assay [1] (setting [8]), 94% (active); in assay [1] (at 50.0 µM) it was 81.7% (active); in assay [2] (setting [7]), 49%; in assay [2] (setting [8]) it was 95% (active); in assay [2] (at 50.0 µM), 56.2%. The growth inhibition is -10% in assay [3] (setting [7]); 43% in assay [3] (setting [8]); 68.9% in assay [3] (at 50.0 µM); 41% in assay [4] (setting [7]); 75% (active) in assay [4] (setting [8]); 61.7% in assay [4] (at 50.0 µM). The growth inhibition in assay [5] (setting [7]) was 32%; in assay [5] (setting [8]) it was 55%; in assay [5] (at 50.0 µM) it was 86.1% (active); in assay [6] (setting [7]), 45%; in assay [6] (setting [8]), 99% (active); in assay [6] (at 50.0 µM), 72.5% (active).
Regarding `CCO/C(=C\C=O)C1CCC2C3CC=C4CC(OC(C)=O)CCC4(C)C3CCC12C` (centres undefined), the growth inhibition is 7% in assay [1] (setting [7]); 45% in assay [1] (setting [8]); 63.4% in assay [1] (at 50.0 µM); -1% in assay [2] (setting [7]); 75% (active) in assay [2] (setting [8]); 51.5% in assay [2] (at 50.0 µM). Further, the growth inhibition in assay [3] (setting [7]) is 8%; in assay [3] (setting [8]) it was 86% (active); in assay [3] (at 50.0 µM), 55.9%; in assay [4] (setting [7]), 2%; in assay [4] (setting [8]), 53%; in assay [4] (at 50.0 µM), 55.1%. Besides, the growth inhibition is -3% in assay [5] (setting [7]); 74% (active) in assay [5] (setting [8]); 23.4% in assay [5] (at 50.0 µM); 14% in assay [6] (setting [7]); 94% (active) in assay [6] (setting [8]); 53.5% in assay [6] (at 50.0 µM).
On to `COC(=O)C1OC(OC(C)=O)C(OC(C)=O)C(OC(C)=O)C1OC(C)=O` (centres undefined), for which the growth inhibition in assay [1] (setting [7]) is -4%; in assay [1] (setting [8]), 5%; in assay [1] (at 50.0 µM), 7.25% and 3.25%; in assay [2] (setting [7]), -6%; in assay [2] (setting [8]), 8%; in assay [2] (at 50.0 µM), 14.4% and 8.2%. Further, the growth inhibition is -5% in assay [3] (setting [7]); 9% in assay [3] (setting [8]); 7.05% and 10.9% in assay [3] (at 50.0 µM); 1% in assay [4] (setting [7]); -2% in assay [4] (setting [8]); -12.2% and 60.5% in assay [4] (at 50.0 µM). The growth inhibition in assay [5] (setting [7]) was -4%; in assay [5] (setting [8]), 11%; in assay [5] (at 50.0 µM), -7.15% and 24.6%; in assay [6] (setting [7]), -7%; in assay [6] (setting [8]), 14%; in assay [6] (at 50.0 µM), 16% and 9.3%.
